Assay results as given in PubChem BioAssay (NCI).
This is part of a sample that, as a whole, favours compounds with a hit. Of some 83,000 tested, about 20% had one in any assay.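 96-well plates, one dose, 48 hours. Percent growth reported; active if below 10.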 Unmarked numbers belong to inactive results. Activity calls are given as the source filed them.

test system: NCI-H460 lung; assay: NCI-60 one-dose screen, 48 h (100 = growth as untreated, 0 = no growth, -100 = all killed); conditions: 10 µM
Procedure: Growth inhibition of the NCI-H460 human Non-Small Cell Lung tumor cell line is measured as a screen for anti-cancer activity. Cells are grown in 96 well plates and exposed to the test compound for 48 hours. Compounds are tested at a single concentration, which is 10^-5 M for most compounds. The reported endpoint is percent growth (GI% or GIPRCNT), where numbers from 0 - 100% represent growth inhibition, and numbers from -100% - 0 represent cell death. For example, a value of 40 represents 60% growth inhibition. A value of 0 means no net growth occurred over the course of the experiment. A value of -40 indicates 40% of cells at the beginning of the experiment died by the end of the experiment. A value of -100 means all cells are dead at the end of the experiment.
NCI-60 Human Tumor Cell Lines Screen was performed using the standard one-dose NCI protocol, which is described in more detail at https://dtp.cancer.gov/discovery_development/nci-60/default.htm.
Compounds with GIPRCNT values below 10 were considered active. Activity score was based on GIPRCNT using the following formula: […]
Score is 0 for GIPRCNT values of 100 or above, 50 for GIPRCNT values of 0, and 100 for GIPRCNT values of -100.

Compound	growth
C/C(=C\CC/C=C(\C)CC/C=C(\C)CC[C@@H](O)C(C)(C)O)CC/C=C(\C)CC[C@@H](O)C(C)(C)O	32%
CCCSc1nc(NC2CC2)c(C#N)c(-c2ccc(OC)cc2)n1	85.6%
O=S(=O)(c1ccc(Cl)cc1)c1nc(-c2ccccc2)oc1S(=O)(=O)c1ccc(Cl)cc1	98%
Cn1cc(/C=N/Nc2cccc(Cl)n2)c2ccccc21	63.8%
CCOC(=O)CNC(=O)CN(Cc1ccccc1)C(=O)[C@@]1(C)CCC[C@]2(C)[C@H]3C[C@H]4C(C(C)C)=C[C@]3(CC[C@H]21)[C@@H]1C(=O)OC(=O)[C@@H]14	61.1%
CCN1CCN(c2ccc(NC(=O)Nc3ccc(-c4cc(C(=O)NC)c5ncccc5n4)cc3)cc2C(F)(F)F)CC1	-100% (active)
Cc1ccc(-c2nc(Nc3ccc(S(N)(=O)=O)cc3)c3ccccc3n2)cc1	22.4%
CCOC(=O)C(Cc1ccccc1)N1C(=O)/C(=C/N2N=C(c3ccc(OC)cc3)CC2c2ccc3ccccc3c2)SC1=S (stereo not given)	-3.96% (active)
CN1CCO/C1=C(/NC(=O)c1ccc(Cl)cc1)[P+](c1ccccc1)(c1ccccc1)c1ccccc1	94.1%
C#CCNC(=O)CCC(=O)OC[C@]12CC[C@@H](C(=C)C)[C@@H]1C1CC[C@@H]3[C@@]4(C)CCCNC(C)(C)[C@@H]4CC[C@@]3(C)[C@]1(C)CC2 (stereo not given in full)	-74% (active)
COc1ccccc1[C@H]1C(C(=O)c2ccc(Cl)cc2)C2(N[C@@H]1c1ccccc1)C(=O)Nc1ccc(Cl)cc12 (stereo not given in full)	8.58% (active)
CC(C)(C)Nc1nc2cc(Cl)c(Cl)cc2nc1S(C)(=O)=O	73.1%
COc1ccc(-c2cc(C(=O)N=Nc3c(O)[nH]c4ccccc34)c3ccccc3n2)cc1	-70.4% (active)
O=c1[nH]n(C(=S)N/N=C/c2ccc(F)cc2)c(=O)c2ccccc12	55.9%
Cc1ccc(C(=O)NNC(=O)CSc2nc3ccccc3c(=O)[nH]2)cc1	108%
Cc1ccc2nc(-c3ccc(-c4nnc(SCC(=O)Nc5ccc(Cl)cc5)o4)cc3)[nH]c2c1	6.19% (active)
COC1=C[C@]23CCC(=O)N2CCc2cc4c(cc2[C@@H]3[C@@H]1OC(=O)CCCC(C)C)OCO4	17.4%
O=C1Nc2cc(Cl)ccc2/C1=C/c1ccc(OCc2ccc(Br)cc2F)cc1	-81.5% (active)
CC(=O)Nc1nc(-c2ccc(N3CCN(C)CC3)c(NS(=O)(=O)c3ccc(C(F)(F)F)cc3)c2)cs1	31.3%
O=c1oc2ccccc2cc1-c1csc(N=Nc2c(O)[nH]c3ccc(Br)cc23)n1	106%

Compound	growth
O=C(Nc1cccc(-c2cn(-c3ccc4oc(=O)ccc4c3)nn2)c1)Nc1cc(C(F)(F)F)cc(C(F)(F)F)c1	27.8%
CC1(C)CC[C@]2(C(=O)Nc3ccccc3)CC[C@]3(C)C(=CC[C@@H]4[C@@]5(C)CC[C@H](N)C(C)(C)[C@@H]5CC[C@]43C)[C@H]2C1	-30.2% (active)
CCCn1c(=O)c2[nH]c(-c3ccc(OCc4nc5ccc(C#N)cc5[nH]4)cc3)nc2n(CCC)c1=O	66.2%
C=C(C)[C@@H]1CC[C@]2(C)[C@H](CC=C3[C@@H]4CC(C)(C)CC[C@]4(C(=O)N4CCOCC4)CC[C@]32C)[C@@]1(C)CCCN	-77.5% (active)
CC(C)C1=C[C@@]23CC[C@@H]4[C@](C)(CCC[C@]4(C)C(=O)NCc4ccccc4)[C@H]2C[C@@H]1[C@H]1C(=O)CCC(=O)[C@H]13	84.5%
N#Cc1ccc(NC(=O)CSc2ccc(-c3ccc(Br)cc3)nn2)cc1	64.6%
COc1csc(/C=N/NC(=O)c2[nH]c3ccc(Br)cc3c2-c2ccccc2)c1	-5.74% (active)
Clc1ccc(/C=N/Nc2ncnc3sc4c(c23)CCN(Cc2ccccc2)C4)cc1	-75.6% (active)
COc1cc(-c2nc3cc(Cl)c(Cl)cc3[nH]2)ccc1OCc1nnc(-c2ccc(Br)cc2)o1	22.9%
C=C(C)[C@@H]1CC[C@]2(COP(=O)(OCC)OCC)CC[C@]3(C)[C@H](CC[C@@H]4[C@@](C)(CCCN)[C@H](C(=C)C)CC[C@]43C)[C@@H]12	8.95% (active)
CC(=C(c1ccc(OCCN2CCCCCC2)cc1)c1ccc(OCCN2CCCCCC2)cc1)c1ccc(Cl)cc1	-54.1% (active)
O=C1Nc2cc(Cl)ccc2/C1=C/c1cccc(OCc2ccccc2)c1	3.73% (active)
C=CCn1c(SCC(=O)Nc2ccc(C(=O)/C=C/c3ccccc3)cc2)nnc1-c1c[nH]c2ccccc12	78.6%
O=C(CNc1nc(-c2ccccc2)cs1)Nc1ccc(Br)cc1	-61.5% (active)
NS(=O)(=O)c1ccc(NC(=O)CSc2ccc(-c3ccc(Cl)cc3)nn2)c(Br)c1	23%
COC1CC(Cn2cc(COc3ccc4ccc(=O)oc4c3)nn2)C(OCc2ccccc2)C(OCc2ccccc2)C1OCc1ccccc1 (stereo not given)	113%
Nc1nc2c(F)c(F)c(F)c(F)c2s1	107%
O=C(CSc1nnc(-c2c[nH]c3ccccc23)n1-c1ccccc1)c1ccc(Cl)cc1	60.1%
O=[N+]([O-])c1ccc(-c2nc(-c3ccccc3)c(-c3ccccc3)n2-c2ccc(S(=O)(=O)Nc3ncccn3)cc2)cc1	31.3%
O=C(Nc1nc2ccccc2s1)c1ccc(Br)cc1	81.6%
